Experiment [1] in a line: Nuclear factor erythroid 2-related factor 2/antioxidant responsive element (Nrf2/ARE) small molecule agonists: qHTS cell viability counter screen in human keratinocytes (AID 1919968; active = well fitted curve in the direction sought with a large enough effect in the repeat runs; an effect the other way counts as inactive or inconclusive; also: nearly all actives have a fitted effect of over 55% in size; also: potency is read from the fitted curve at half-maximal effect). In a few lines:
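After a 5 h attachment period, ARE-reporter keratinocytes were dosed with compounds in DMSO and then cultured 23 h at 37 C. Cell viability came from CellTiter-Fluor signal read after a further 1 h.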

Experiment [2] addresses Gonadotropin-releasing hormone receptor (Homo sapiens) (UniProt P30968). In words: Human gonadotropin-releasing hormone receptor (GnRHR) small molecule agonists, calcium flux assay in GnRHR-HEK293 cells (AID 1920063). Also: nearly all actives have a fitted effect of over 35% in size. In a few lines: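 We seeded human GnRHR-expressing HEK293 cells for 18 hours, loaded them with calcium dye for an hour at 37 C, added test compounds, and recorded fluorescence intensity kinetically for three minutes.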
For orientation: A change in cytosolic calcium serves as a functional read-out for many receptors and channels.

For experiment [3], the target named is KiSS-1 receptor (Homo sapiens) (UniProt Q969F8). In words: Human kisspeptin (KISS1R) small molecule agonists, calcium flux assay in KISS1R-HEK293 cells (AID 1920064; active = well fitted curve in the direction sought with a large enough effect in the repeat runs; an effect the other way counts as inactive or inconclusive; also: potency is read from the fitted curve at half-maximal effect). In a few lines: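 Kinetic calcium assay, 1 s sampling over 3 min at Ex/Em 480/540, in HEK293 cells engineered with human KISS1R; compounds delivered in DMSO after 1 h dye loading.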
KiSS-1 receptor (Homo sapiens), sequence (Q969F8 whole entry, looked up): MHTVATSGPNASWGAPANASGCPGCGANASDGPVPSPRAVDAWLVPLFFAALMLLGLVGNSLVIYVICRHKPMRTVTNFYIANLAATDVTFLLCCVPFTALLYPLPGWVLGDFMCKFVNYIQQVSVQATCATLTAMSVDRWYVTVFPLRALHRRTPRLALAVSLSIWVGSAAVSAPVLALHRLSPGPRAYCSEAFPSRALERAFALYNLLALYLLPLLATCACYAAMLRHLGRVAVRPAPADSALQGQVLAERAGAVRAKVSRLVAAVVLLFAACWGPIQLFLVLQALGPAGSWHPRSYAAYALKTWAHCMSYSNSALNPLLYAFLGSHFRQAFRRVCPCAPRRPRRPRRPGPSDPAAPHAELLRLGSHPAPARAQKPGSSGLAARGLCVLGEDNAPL
Experiment [4] can be described thus: G protein-coupled receptor (GPCR) small molecule agonists, calcium flux assay: HEK293 wild type cell line counter screen (AID 1920065). In a few lines: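 Calcium-sensitive dye, loaded 1 h at 37 C into cells cultured 18 h, reports compound-evoked calcium release as fluorescence (Ex/Em 480/540), measured over 3 min. Agonist mode; 15-point titrations, triplicate.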

Experiment [5] can be described thus: p53 small molecule agonists, cell-based qHTS assay with human liver microsomes (AID 1963577). In a few lines: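 Compounds act here after metabolic activation: human liver microsomes and NADPH, both at 0.5 mg/mL final, were co-added to p53RE-bla cells. Incubation ran 16 h at 37 C, followed by LiveBLAzer detection.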
Background: qHTS replaces the single test concentration by a dilution series.

Experiment [6] is described as follows: p53 small molecule agonists, cell-based qHTS assay with rat liver microsomes (AID 1963578). Put shortly: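 Read-out is beta-lactamase reporter fluorescence (LiveBLAzer, 2 h, room temperature, dark) in p53RE-bla cells treated 16 h at 37 C with compound, rat liver microsomes and NADPH, both 0.5 mg/mL final.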
The nature of experiment [7]: p53 small molecule agonists, cell-based qHTS assay with rat liver microsomes: qHTS cell viability counter screen (AID 1963580). Also: nearly all actives have a fitted effect of over 45% in size. In a few lines:
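p53RE-bla HCT-116 cells (4,000/well) rested 5 h at 37 C, then given Tox21 compounds in DMSO with rat liver microsomes (0.5 mg/mL final) plus NADPH (0.5 mg/mL final) for 16 h at 37 C. Viability read by CellTiter-Glo luminescence after 30 min at room temperature.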

A short description of experiment [8]: p53 small molecule agonists, cell-based qHTS assay: qHTS cell viability counter screen (AID 1963581). Also: nearly all actives have a fitted effect of over 45% in size. In a few lines: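 Following 5 h attachment, HCT-116 p53RE-bla cells took up compound for 16 h at 37 C; the reporter was read with B/G FRET substrate (2 h RT), and viability then via CellTiter-Glo ATP luminescence.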
Experiment [9] has as its target Muscarinic acetylcholine receptor M1 (Homo sapiens) (UniProt P11229). In words: Cholinergic receptor muscarinic 1 (CHRM1) small molecule agonists, cell-based qHTS assay (AID 1963589). Also: nearly all actives have a fitted effect of over 35% in size. In a few lines:
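Measures agonist-induced intracellular calcium rise. Stable human CHRM1 CHO line, 1 h dye load at 37 C, compounds from DMSO, kinetic fluorescence read.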

Experiment [10] is described as follows: cAMP Responsive Elements (CRE) small molecule agonists, cell-based qHTS assay (AID 1963590). In a few lines:
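A CRE-responsive beta-lactamase reporter in HEK 293T cells was used. Treatment ran 3 h at 37 C; detection used LiveBLAzer B/G FRET substrate for 2 h at room temperature.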

The nature of experiment [11]: cAMP Responsive Elements (CRE) small molecule antagonists, cell-based qHTS assay (AID 1963591; active = well fitted inhibition curve with a large enough effect in the signal ratio in the repeat runs, not every such curve was filed as active; the % refers to the signal ratio). Put shortly:
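HEK293T cells carrying a CRE-driven beta-lactamase reporter receive compound and NKH477 (0.25 uM final) for 3 h. Fluorescence from LiveBLAzer B/G FRET substrate is read after 2 h at room temperature.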

The target in experiment [12] is Beta-2 adrenergic receptor (Homo sapiens) (UniProt P07550). In words: Adrenergic beta2 receptor (ADRB2) small molecule antagonists, cell-based qHTS assay (AID 1963592). Also: nearly all actives have a fitted effect of over 50% in size. Also: potency is read from the fitted curve at half-maximal effect. In a few lines:
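Cells (CHO, stable ADRB2 overexpression) incubated 18-20hr at 37C; compounds added from DMSO; agonist mix (1nM isoproterenol, 100uM IBMX, 25uM Ro-20-1724) added; 0.5hr RT; d2-cAMP and anti-cAMP-cryptate added; 1hr RT; 665/615 nm read.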

For experiment [13], the target named is D(2) dopamine receptor (Homo sapiens) (UniProt P14416). Briefly: Dopamine D2 receptor (DRD2) small molecule agonists, cell-based qHTS assay (AID 1963594). Also: nearly all actives have a fitted effect of over 35% in size. In a few lines: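 HEK293 cells stably expressing DRD2 were cultured 24 h at 37 C, then given Ro20-1724 (0.1 mM final) and compounds for 10 min at room temperature. NKH477 (200nM) was then added for 30 min. cAMP was read by HTRF.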
D(2) dopamine receptor (Homo sapiens), sequence (P14416 whole entry, looked up): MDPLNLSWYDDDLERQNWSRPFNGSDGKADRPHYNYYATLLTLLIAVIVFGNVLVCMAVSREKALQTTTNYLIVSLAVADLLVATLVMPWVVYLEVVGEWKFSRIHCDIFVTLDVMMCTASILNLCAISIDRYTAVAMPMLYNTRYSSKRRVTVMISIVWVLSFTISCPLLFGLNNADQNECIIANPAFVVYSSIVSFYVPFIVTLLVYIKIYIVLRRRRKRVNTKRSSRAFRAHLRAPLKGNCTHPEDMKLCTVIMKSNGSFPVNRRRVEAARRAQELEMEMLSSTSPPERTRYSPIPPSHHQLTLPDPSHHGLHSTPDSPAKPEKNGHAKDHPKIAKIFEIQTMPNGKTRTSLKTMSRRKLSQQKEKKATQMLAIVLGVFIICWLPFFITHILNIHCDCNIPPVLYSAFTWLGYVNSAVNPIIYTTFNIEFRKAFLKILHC

For experiment [14] the target is unchanged. Briefly: Dopamine D2 receptor (DRD2) small molecule antagonists, cell-based qHTS assay (AID 1963595; active = well fitted inhibition curve with a large enough effect in the signal ratio in the repeat runs, with a control signal flat; the % refers to the signal ratio). In a few lines:
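In this cell-based antagonist screen, compounds act for 10 min at room temperature before a 30 min challenge with 12 nM quinpirole and 200 nM NKH477. cAMP is quantified by HTRF competition in DRD2-HEK293 cells containing 0.1 mM Ro20-1724.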

Experiment [15] in a line: p53 small molecule agonists, cell-based qHTS assay (AID 1963582; active = well fitted activation curve with a large enough effect in the signal ratio in the repeat runs, not every such curve was filed as active; the % refers to the signal ratio). Put shortly:
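In this cell-based concentration-response screen, a p53 response element drives beta-lactamase; cells received DMSO-borne compounds after 5 h culture and were incubated a further 16 h before FRET substrate development.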

The target in experiment [16] is 5-hydroxytryptamine receptor 2A (Homo sapiens) (UniProt P28223). In words: 5-hydroxytryptamine receptor 2A (HTR2A) small molecule antagonists, cell-based qHTS assay (AID 1963586). Also: nearly all actives have a fitted effect of over 45% in size. Put shortly:
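Antagonist-mode intracellular calcium assay: DOI (4 nM) added after 5 min compound pre-incubation at room temperature to dye-loaded HTR2A-CHO cells. Fluorescence followed for 3 min, sampled every second.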

Experiment [17] has the same target. In words: 5-hydroxytryptamine receptor 2A (HTR2A) small molecule agonists, cell-based qHTS assay (AID 1963587). Also: nearly all actives have a fitted effect of over 30% in size. Put shortly: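 HTR2A-CHO cells, plated 18 h at 37 C/5% CO2, dye-loaded 1 h at 37 C; compounds in DMSO added by pin tool (agonist mode). Intracellular calcium flux read as kinetic fluorescence on FDSS over 2 min at 1 s intervals.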
The target of experiment [18] is Muscarinic acetylcholine receptor M1 (Homo sapiens) (UniProt P11229). In words: Cholinergic receptor muscarinic 1 (CHRM1) small molecule antagonists, cell-based qHTS assay (AID 1963588). Also: nearly all actives have a fitted effect of over 40% in size. Put shortly:
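CHRM1-CHO calcium-flux assay, antagonist mode. Cells were seeded 18 h, dye-loaded 1 h at 37 C and given compound for 5 min at RT, then acetylcholine was added at 50nM. FDSS fluorescence was read 3 min; 15 concentrations, three runs.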

Experiment [19] deals with Beta-2 adrenergic receptor (Homo sapiens) (UniProt P07550). Briefly: Adrenergic beta2 receptor (ADRB2) small molecule agonists, cell-based qHTS assay (AID 1963593).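 Also: CHO cells stably overexpressing human ADRB2.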 Put shortly: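 CHO cells stably over-expressing ADRB2 were plated overnight at 37C, then dosed with compounds plus a stimulation mix containing 100uM IBMX and 25uM Ro-20-1724 for 0.5hr at room temperature. cAMP was measured by HTRF competition, 1hr.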
Beta-2 adrenergic receptor (Homo sapiens), sequence (P07550 whole entry, looked up): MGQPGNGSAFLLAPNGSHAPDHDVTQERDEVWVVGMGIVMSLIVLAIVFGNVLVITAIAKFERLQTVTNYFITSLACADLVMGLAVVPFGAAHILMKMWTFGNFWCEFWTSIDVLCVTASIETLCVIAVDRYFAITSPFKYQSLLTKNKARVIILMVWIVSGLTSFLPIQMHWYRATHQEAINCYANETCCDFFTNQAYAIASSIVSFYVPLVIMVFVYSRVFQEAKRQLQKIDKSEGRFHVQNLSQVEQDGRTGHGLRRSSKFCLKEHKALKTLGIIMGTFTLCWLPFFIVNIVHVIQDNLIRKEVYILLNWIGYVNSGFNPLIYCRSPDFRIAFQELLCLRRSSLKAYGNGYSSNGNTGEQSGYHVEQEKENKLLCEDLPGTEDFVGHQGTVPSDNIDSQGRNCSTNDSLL

Experiment [20] in a line: p53 small molecule agonists, cell-based qHTS assay with human liver microsomes: qHTS cell viability counter screen (AID 1963579). Also: nearly all actives have a fitted effect of over 45% in size. Put shortly:
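Cells carrying the p53 response-element beta-lactamase reporter are treated for 16 h at 37 C with test compounds in the presence of human liver microsomes and NADPH (both 0.5 mg/mL final); ATP-based CellTiter-Glo luminescence then reports viability.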

Consider 9 compounds from PubChem BioAssay (Tox21).

Unmarked numbers belong to inactive results. Inconclusive results are not listed. Activity calls are given as the source filed them. Unless noted, calls follow the shape of the full dose curve.

Gonadotropin-releasing hormone receptor (Homo sapiens), sequence (P30968 whole entry, looked up): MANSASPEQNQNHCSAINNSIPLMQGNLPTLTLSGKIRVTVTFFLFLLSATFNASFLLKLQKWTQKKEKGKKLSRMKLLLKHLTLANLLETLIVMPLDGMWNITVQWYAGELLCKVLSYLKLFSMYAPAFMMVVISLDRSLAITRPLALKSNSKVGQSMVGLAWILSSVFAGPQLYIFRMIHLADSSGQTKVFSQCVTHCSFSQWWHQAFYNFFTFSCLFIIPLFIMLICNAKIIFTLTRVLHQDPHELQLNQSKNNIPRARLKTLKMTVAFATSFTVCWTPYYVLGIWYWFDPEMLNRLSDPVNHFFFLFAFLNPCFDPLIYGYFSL
5-hydroxytryptamine receptor 2A (Homo sapiens), sequence (P28223 whole entry, looked up): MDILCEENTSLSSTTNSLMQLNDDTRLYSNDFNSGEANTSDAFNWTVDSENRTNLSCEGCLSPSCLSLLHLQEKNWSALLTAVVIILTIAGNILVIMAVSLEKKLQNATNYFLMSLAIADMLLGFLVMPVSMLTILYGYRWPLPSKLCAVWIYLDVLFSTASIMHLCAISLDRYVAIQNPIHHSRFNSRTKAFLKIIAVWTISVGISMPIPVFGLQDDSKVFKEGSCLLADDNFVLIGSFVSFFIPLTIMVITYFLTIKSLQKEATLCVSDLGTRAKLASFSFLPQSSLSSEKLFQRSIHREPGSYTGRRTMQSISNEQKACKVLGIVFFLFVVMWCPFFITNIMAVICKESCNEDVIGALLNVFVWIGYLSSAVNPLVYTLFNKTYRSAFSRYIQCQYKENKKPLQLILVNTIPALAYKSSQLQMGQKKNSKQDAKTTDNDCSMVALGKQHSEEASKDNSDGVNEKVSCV
Muscarinic acetylcholine receptor M1 (Homo sapiens), sequence (P11229 whole entry, looked up): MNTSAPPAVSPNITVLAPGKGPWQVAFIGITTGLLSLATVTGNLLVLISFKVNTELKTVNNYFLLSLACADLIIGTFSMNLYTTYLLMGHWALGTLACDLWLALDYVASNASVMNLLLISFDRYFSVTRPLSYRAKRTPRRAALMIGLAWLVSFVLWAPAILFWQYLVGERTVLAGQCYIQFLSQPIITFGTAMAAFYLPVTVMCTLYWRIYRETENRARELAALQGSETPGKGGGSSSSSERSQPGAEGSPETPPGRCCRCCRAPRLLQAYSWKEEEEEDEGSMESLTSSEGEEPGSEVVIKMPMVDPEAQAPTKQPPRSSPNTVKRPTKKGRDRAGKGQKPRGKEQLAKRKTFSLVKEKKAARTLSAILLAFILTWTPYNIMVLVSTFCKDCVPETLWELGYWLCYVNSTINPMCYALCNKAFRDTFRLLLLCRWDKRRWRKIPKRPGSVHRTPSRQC

For the compound `C[C@H]1CNCCc2ccc(Cl)cc21`, the Potency result in experiment [1], in [2], in experiment [3], in [4], in experiment [5] and in [6] was “inactive” throughout. Moreover, the Potency result in experiment [7], in experiment [8], in experiment [9], in [10], in [11] and in [13] was “inactive” each time. Further, the Potency entry in experiment [14] was “inactive”. In addition, the Potency in experiment [12] was 23.7 µM (active).
`NC(=O)CI`: the Potency entry in [1], in experiment [2], in experiment [3], in [4], in [5] and in experiment [6] was “inactive” each time. Besides, the Potency entry in experiment [7], in experiment [8], in [15], in experiment [16], in experiment [17] and in [18] was “inactive” each time. For the same compound, the Potency result in experiment [11], in [19], in experiment [13] and in experiment [14] was “inactive” in each case.
As for `CCC[CH2][Sn]([CH2]CCC)([O]C(C)=O)[O]C(C)=O`, the Potency in [1] was 0.219 µM (active). The Potency result in [2], in experiment [3], in [4], in experiment [5], in [6] and in experiment [20] was “inactive” in each case. Also, the Potency result in [8], in experiment [16], in experiment [17], in [18], in experiment [11] and in experiment [12] was “inactive” throughout. The Potency result in experiment [19], in [13] and in experiment [14] was “inactive” each time.
Turning to `CCN(CC)c1c([N+](=O)[O-])cc(C(F)(F)F)c(N)c1[N+](=O)[O-]`, the Potency entry in [1], in [2], in experiment [3], in experiment [4], in experiment [5] and in experiment [6] was “inactive” in each case. The Potency entry in experiment [7], in experiment [8], in experiment [15], in experiment [17], in experiment [9] and in experiment [19] was “inactive” each time. Besides, the Potency result in experiment [13] and in experiment [14] was “inactive” in each case.
Consider `CN1[C@@H]2CC[C@H]1CC(O)C2` (stereo not given in full), for which the Potency entry in experiment [1], in [2], in [3], in experiment [4], in [5] and in experiment [6] was “inactive” each time. In addition, the Potency entry in experiment [20], in experiment [7], in experiment [15], in experiment [16], in experiment [17] and in experiment [18] was “inactive” throughout. Also, the Potency entry in [9], in [10], in experiment [11], in experiment [12], in [13] and in experiment [14] was “inactive” each time.
Regarding `CCCCCCC[CH2][Sn]([Cl])([Cl])[CH2]CCCCCCC`, the Potency is 30.6 µM (active) in experiment [1] and 48.9 µM (active) in [3]. Moreover, the Potency entry in [2], in experiment [4], in experiment [5], in [6], in [20] and in experiment [8] was “inactive” each time. The Potency entry in [16], in [18], in [9], in [12], in experiment [13] and in experiment [14] was “inactive” each time.
Turning to `Clc1ccc(-c2ccc(Cl)c(Cl)c2Cl)c(Cl)c1Cl`, the Potency in experiment [1] was 51.9 µM (active). Also, the Potency entry in [2], in experiment [3], in experiment [4], in experiment [5], in experiment [6] and in [20] was “inactive” each time. Also, the Potency result in experiment [7], in experiment [8], in experiment [16], in experiment [17], in experiment [18] and in experiment [9] was “inactive” throughout. Also, the Potency result in experiment [11], in experiment [12] and in [14] was “inactive” in each case.
For the compound `FC(F)(F)c1cccc(C2=CCN(CCc3ccc4ccccc4c3)CC2)c1`, the Potency entry in [1], in [2], in experiment [3], in experiment [4], in [5] and in experiment [6] was “inactive” throughout. The Potency result in experiment [7], in experiment [8], in experiment [15], in [16], in [17] and in experiment [18] was “inactive” each time. Also, the Potency result in experiment [9], in experiment [10] and in experiment [12] was “inactive” each time.
Take `CC(C)N(C(=O)SC/C(Cl)=C/Cl)C(C)C`: the Potency entry in [1], in experiment [2], in experiment [3], in [4], in [5] and in [6] was “inactive” throughout. In addition, the Potency result in experiment [20], in experiment [7], in experiment [15], in experiment [16], in experiment [17] and in experiment [9] was “inactive” in each case. For the same compound, the Potency result in experiment [10], in [11], in experiment [12], in experiment [13] and in experiment [14] was “inactive” in each case.
